T cruzi growth-1 = T. cruzi intracellular proliferation inhibitors, primary screen, cell-based, beta-gal Tulahuen parasites, NIH3T3 host, luminescence. T. cruzi beta-gal in NIH3T3, GalScreen luminescence, 90 h. inhibition, % at 8.34 µM. 5.9% of 77,000 active. AID 624255, 2012;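 active means mean inhibition above about 93%, with at least 55% of replicates each passing it, limit read from the data, passing the limit was not always enough; inconclusive means only one of those two conditions holds; inactive means neither condition holds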
C diff HTS = C. difficile growth inhibitors, primary screen, HTS. Clostridium difficile clinical isolate growth, OD600, 24 h; active compounds read low. growth activity, negative = inhibition, % at 16 µg/mL (by protocol). 0.25% of 86,000 active;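 active means mean growth activity at or below -80% and every replicate also at or below -80%; inconclusive means mean at or below -80% but some replicate above -80%; inactive means mean growth activity above -80%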;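 further: 0% = DMSO wells and -100% = levofloxacin 16 µg/mL wells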
T cruzi growth-2 = T. cruzi intracellular proliferation inhibitors, confirmation, cell-based, NIH3T3 host, beta-gal parasite, luminescence, cherry-pick. T. cruzi beta-gal in NIH3T3, GalScreen luminescence, 90 h. 72% of 5,600 active. shares compounds with T cruzi growth-1. inhibition, % at 8.35 µM;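 active means mean replicate inhibition above about 95% and at least 55% of replicates individually reaching it, limit read from the data; inconclusive means only one of the two criteria is met; inactive means neither criterion is met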
T cruzi growth-3 = inhibitors of intracellular T. cruzi replication, confirmation, NIH3T3 host cells, beta-gal parasites, cherry-pick, set 2; shares compounds with T cruzi growth-1; T. cruzi beta-gal in NIH3T3, GalScreen luminescence, 90 h; inhibition, % at 2.09 µM; 21% of 5,600 active; AID 651740, 2012;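 active means mean inhibition above about 95%, with at least 55% of replicates also reaching it, limit read from the data; inconclusive means meets just one of the two conditions; inactive means meets neither condition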;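 further: plate controls were neutral control median for no effect and positive control median for full effect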
3T3 cytotox = cytotoxicity in mouse NIH/3T3 fibroblasts, confirmation, cytotoxicity control for T. cruzi proliferation inhibitor project, cell-based, cherry-pick, single point; shares compounds with T cruzi growth-1; NIH/3T3 viability, CellTiter-Glo ATP luminescence, 90 h; cytotoxicity (signal decrease), % at 8.35 µM; 14% of 5,600 active; AID 651742, 2012;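 active means mean signal decrease across replicates above about 35% based on untreated-well scatter, with enough replicates individually passing, limit read from the data; inconclusive means no rule stated though some were filed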;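 further: 0% = median of neutral control wells and 100% = median of positive control wells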
3T3 cytotox 2 = NIH/3T3 fibroblast cytotoxicity, confirmation, cytotoxicity control, cell-based, cherry-pick, single point, set 2; shares compounds with T cruzi growth-1; NIH/3T3 viability, CellTiter-Glo ATP luminescence, 90 h; inhibition, % at 24.9 µM; 56% of 5,600 active; AID 651744, 2012;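 active means mean loss of cell viability signal at or above a set limit, and enough replicates individually reaching it; inconclusive means meets only the mean limit or only the replicate share; inactive means meets neither condition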;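 further: 0% = median of neutral control wells and 100% = median of positive control wells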
The depositor's hits bear a star; ? = inconclusive; / = no result shown. Only a selection was taken, and hits are over-represented in it overall.

SMILES	T cruzi growth-1	C diff HTS	T cruzi growth-2	T cruzi growth-3	3T3 cytotox	3T3 cytotox 2
C[C@@H]1CCCCO[C@H](CN(C)C(=O)NC2CCCCC2)[C@@H](C)CN([C@H](C)CO)C(=O)c2cc(NC(=O)Nc3cccc4ccccc34)ccc2O1	104*	-5	109*	30	-21	-15
CN(C)CC(=O)N1CC2(C1)[C@H](c1ccccc1)[C@H](CO)N2S(C)(=O)=O	/	-2	/	/	/	/
N#C[C@@H]1[C@H](c2ccc(C3=CCCCC3)cc2)[C@H](CO)N1S(=O)(=O)c1cccc(F)c1	103*	7	102*	43	14	79*
C[C@H](O)C#Cc1ccc([C@@H]2[C@@H](CO)N3CCCCN(C(=O)c4cccc(F)c4)C[C@@H]23)cc1	46	9	/	/	/	/
O=C(C[C@H]1C[C@H]2c3cc(NC(=O)c4ccc5c(c4)OCO5)ccc3O[C@H]2[C@@H](CO)O1)NCc1ccc(Cl)cc1	1	3	/	/	/	/
C[C@H](NC(=O)C[C@H]1C[C@@H]2c3cc(NC(=O)Nc4ccc(C(F)(F)F)cc4)ccc3O[C@@H]2[C@@H](CO)O1)c1ccccc1	20	7	/	/	/	/
C[C@@H]1CN([C@@H](C)CO)C(=O)CCCn2nncc2CO[C@@H]1CN(C)Cc1cccc2c1OCCCO2	13	/	/	/	/	/
CN1C(=O)c2cc(NC(=O)Cc3cccs3)ccc2OC[C@H]2O[C@H](CC(=O)NCC3CCCCC3)CC[C@H]21	7	0	/	/	/	/
O=C(C1CCC1)N1CCCCN2[C@H](CO)[C@H](c3ccc(C#CC4(O)CCCC4)cc3)[C@H]2C1	101*	-4	?	71	5	5
COc1cccc(NC(=O)C[C@@H]2CC[C@H]3[C@H](COc4ccc(NC(=O)C5CC5)cc4C(=O)N3C)O2)c1	10	1	/	/	/	/
O=C(CCN1CCCCC1)NCC[C@H]1CC[C@@H](NC(=O)C2CCCCC2)[C@@H](CO)O1	/	-1	/	/	/	/
CN1c2ccc(-c3ccc(F)cc3)cc2[C@H]2[C@H](CCN2C(=O)Cc2ccccn2)[C@@H]1CO	?	-29	110*	54	-36	-7
O=C(Cc1ccccn1)N[C@H]1CC[C@H](CCn2cc(-c3ccccc3)nn2)O[C@H]1CO	-29	/	/	/	/	/
O=S(=O)(c1ccc(F)cc1)N1CC[C@@H]2[C@@H](CO)Nc3ccc(-c4ccc(F)cc4)cc3[C@@H]21	34	7	/	/	/	/
CCCc1cn(CC[C@@H]2CC[C@H](NC(=O)C3CCOCC3)[C@@H](CO)O2)nn1	15	2	/	/	/	/
CS(=O)(=O)N1CCCCN2[C@@H](CO)[C@H](c3ccc(C#Cc4ccccn4)cc3)[C@@H]2C1	?	2	108*	47	-7	13
C[C@@H]1CN([C@@H](C)CO)S(=O)(=O)c2ccc(C#Cc3ccc(F)cc3)cc2O[C@@H]1CN(C)C(=O)NC1CCCC1	115*	-4	101*	87	-19	74*
COc1cccc(S(=O)(=O)N[C@H]2CC[C@@H](CCn3cc(-c4ccccc4OC)nn3)O[C@H]2CO)c1	37	2	/	/	/	/
COCC(=O)Nc1ccc2c(c1)C(=O)N(C)C[C@H](OC)[C@H](C)CN(C(=O)c1cccnc1)[C@@H](C)CO2	2	/	/	/	/	/
CCC(=O)N[C@H]1C=C[C@@H](CC(=O)NCc2ccc(OC)cc2)O[C@H]1CO	29	/	/	/	/	/
C[C@H]1CN([C@@H](C)CO)C(=O)c2cc(NC(=O)Nc3ccc4c(c3)OCO4)ccc2O[C@H]1CN(C)Cc1ccc(Cl)c(Cl)c1	-84	/	/	/	/	/
CC(C)NC(=O)N1[C@H](CO)[C@@H](c2ccc(C#CC3CCCCC3)cc2)[C@@H]1C#N	99*	-4	94	105*	-20	105*
C[C@@H]1CN([C@H](C)CO)S(=O)(=O)c2ccc(C#CC(C)(C)O)cc2O[C@H]1CN(C)CC1CC1	/	-1	/	/	/	/
CC(C)C(=O)Nc1ccc2c(c1)C(=O)N(C)[C@H]1CC[C@H](CC(=O)NCc3ccccc3)O[C@@H]1CO2	103*	5	98*	5	-9	-26

From PubChem BioAssay
